Data: ChEMBL document CHEMBL1961873, “Compounds: GSK PKIS; Assays: Nanosyn kinase panel” (2012)
Where “and” joins values, the source holds several entries; their conditions need not be identical. Equal entries are not always repeated.

Biological target: Leukocyte tyrosine kinase receptor (Homo sapiens) (UniProt P29376);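 further: each value is the mean inhibition of LTK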
Conditions: at 1 µM

Chain of Leukocyte tyrosine kinase receptor (Homo sapiens) (P29376 whole entry): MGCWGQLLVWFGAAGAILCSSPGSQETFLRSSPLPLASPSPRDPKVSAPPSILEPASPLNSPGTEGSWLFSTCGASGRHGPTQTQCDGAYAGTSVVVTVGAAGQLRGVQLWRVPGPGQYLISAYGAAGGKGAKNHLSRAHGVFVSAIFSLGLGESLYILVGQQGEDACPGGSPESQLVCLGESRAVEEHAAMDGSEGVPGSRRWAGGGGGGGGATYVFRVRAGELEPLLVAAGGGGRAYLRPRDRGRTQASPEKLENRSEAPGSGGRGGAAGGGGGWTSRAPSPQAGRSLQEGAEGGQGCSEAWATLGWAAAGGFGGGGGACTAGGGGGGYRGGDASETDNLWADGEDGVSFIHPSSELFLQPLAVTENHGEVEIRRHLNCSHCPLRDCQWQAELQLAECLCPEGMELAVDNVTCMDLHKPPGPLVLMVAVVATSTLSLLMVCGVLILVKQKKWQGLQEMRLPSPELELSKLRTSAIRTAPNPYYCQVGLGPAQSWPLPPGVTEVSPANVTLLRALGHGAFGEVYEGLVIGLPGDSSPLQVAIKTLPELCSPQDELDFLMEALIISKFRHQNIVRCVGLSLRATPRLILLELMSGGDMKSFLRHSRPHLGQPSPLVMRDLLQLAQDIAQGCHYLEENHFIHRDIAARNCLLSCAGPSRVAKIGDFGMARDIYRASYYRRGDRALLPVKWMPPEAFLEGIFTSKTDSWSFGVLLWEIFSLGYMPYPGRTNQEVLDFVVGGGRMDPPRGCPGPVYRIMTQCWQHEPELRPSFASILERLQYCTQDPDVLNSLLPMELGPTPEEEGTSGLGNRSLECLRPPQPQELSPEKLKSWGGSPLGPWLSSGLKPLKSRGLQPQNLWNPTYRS

| Structure (SMILES) | inhibition |
| --- | --- |
| CCCNc1cccc(-n2ncc3c(N/N=C/c4ccncc4)ncnc32)c1 | 4.23% |
| Cc1nnc(-c2cccc(-c3ccc(C(=O)NCC4CC4)cc3)c2)o1 | 4.76% |
| Cc1ccc(-c2cc3c(NC(=O)C4CC4)ncnc3o2)cc1 | 3.83% |
| Cc1cc(O)cc(C)c1/C=C/c1cncc(C(=O)OC(C)(C)C)c1 | 2.98% |
| COc1ccc(Nc2ncc(-c3ccccc3)o2)cc1OC | 2.24% |
| COC(=O)Nc1nc2ccc(Oc3ccc(NC(=O)Nc4cc(C(F)(F)F)ccc4F)cc3)cc2s1 | 2.2% |
| O=C1Nc2ccccc2/C1=C1\CCc2cc(O)ccc21 | 36.7% |
| O=C(Nc1n[nH]c2nnc(-c3cccnc3)cc12)C1CC1 | 0.15% |
| c1cnn2ncc(-c3ccnc(NCCCN4CCOCC4)n3)c2c1 | 2.33% |
| Cc1c2ccc(N(C)c3ccnc(Nc4cccc(S(N)(=O)=O)c4)n3)cc2nn1C | 24.1% |
| CNC(=O)c1sc(-n2cnc3cc(OC)c(OC)cc32)cc1OCc1ccccc1C(F)(F)F | 3.95% |
| CC1=C(C(=O)Nc2ccc3[nH]nc(C)c3c2)C(c2ccc(C(F)(F)F)cc2)CC(=O)N1 (configuration not stated) | 3.55% |
| Nc1nonc1-c1nc2cnccc2n1C1CC1 | 2.71% and 2.44% |
| COC(=O)Nc1nc2cc(Oc3ccc(NC(=O)Nc4ccccc4)cc3)ccc2[nH]1 | 4.01% |
| Nc1nccc(-c2c(-c3ccc(F)cc3)ncn2C2CCNCC2)n1 | -1.33% and 1.18% |
| COc1cccc(-n2ncc3c(N/N=C/c4ccc(C(=O)NCCN(C)C)cc4)ncnc32)c1 | 4.37% |

| Structure (SMILES) | inhibition |
| --- | --- |
| COc1c(C(N)=O)cc(-c2ccc(Cl)cc2)cc1-c1ccc(S(N)(=O)=O)cc1 | 6.74% |
| Fc1ccc(Nc2nccc(-c3c(-c4ccc(C(F)(F)F)cc4)nn4ncccc34)n2)cc1F | 3.06% |
| CCN1CCC(C(=O)Nc2n[nH]c3nnc(-c4cccc(F)c4F)cc23)CC1 | -0.29% |
| c1ccc(-c2n[nH]cc2-c2ccnc(-c3ccc(OCCn4ccnc4)cc3)c2)nc1 | 2.53% |
| CS(=O)(=O)CCNCc1ccoc1-c1ccc2ncnc(Nc3ccc(OCc4ccccc4)cc3)c2c1 | 1.37% |
| CCn1c(-c2nonc2N)nc2cncc(C(=O)NCCNC)c21 | 5.16% |
| CS(=O)(=O)CCNCc1ccc(-c2ccc3ncnc(Nc4ccc(OCc5ccccc5)cc4)c3c2)o1 | 4.57% |
| COc1cccc(Nc2nccc(-c3cnn4ncccc34)n2)c1 | 18.2% |
| CC1(C)CC(n2cnc(-c3ccc(F)cc3)c2-c2ccnc(N)n2)CC(C)(C)N1 | 0.76% |
| NC(=O)c1ccc2c(-c3ccnc(NCCCO)n3)c(-c3ccc(F)cc3)nn2c1 | 6.21% |
| CN1CCC(C(=O)Nc2n[nH]c3nc(-c4ccc(O)cc4)c(Br)cc23)CC1 | 50.1% and 45.5% |
| CS(=O)(=O)Nc1ccc(-c2cc(-c3ccccc3)cc(C(N)=O)c2N)cc1 | 2.83% |
| CNC(=O)c1ncccc1Nc1nc(Nc2cc3c(cc2OC)CCCN3C(=O)CN(C)C)nc2[nH]ccc12 | 94.4% |
| O=C(O[C@H]1CN[C@H](C#Cc2cc3ncnc(Nc4ccc5c(ccn5Cc5cc(F)ccc5F)c4)c3s2)C1)N1CCOCC1 | 4.15% |
| COc1cc(N2CCN(C(C)C)CC2)ccc1Nc1nc(Nc2cccc3ncccc23)c2cc[nH]c2n1 | 80.2% |

Biological target: Tyrosine-protein kinase Lyn (Homo sapiens) (UniProt P07948);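 further: mean inhibition of the LYN A splice variant of the kinase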
Conditions: at 0.1 µM

Chain of Tyrosine-protein kinase Lyn (Homo sapiens) (P07948 2-512 limits assumed): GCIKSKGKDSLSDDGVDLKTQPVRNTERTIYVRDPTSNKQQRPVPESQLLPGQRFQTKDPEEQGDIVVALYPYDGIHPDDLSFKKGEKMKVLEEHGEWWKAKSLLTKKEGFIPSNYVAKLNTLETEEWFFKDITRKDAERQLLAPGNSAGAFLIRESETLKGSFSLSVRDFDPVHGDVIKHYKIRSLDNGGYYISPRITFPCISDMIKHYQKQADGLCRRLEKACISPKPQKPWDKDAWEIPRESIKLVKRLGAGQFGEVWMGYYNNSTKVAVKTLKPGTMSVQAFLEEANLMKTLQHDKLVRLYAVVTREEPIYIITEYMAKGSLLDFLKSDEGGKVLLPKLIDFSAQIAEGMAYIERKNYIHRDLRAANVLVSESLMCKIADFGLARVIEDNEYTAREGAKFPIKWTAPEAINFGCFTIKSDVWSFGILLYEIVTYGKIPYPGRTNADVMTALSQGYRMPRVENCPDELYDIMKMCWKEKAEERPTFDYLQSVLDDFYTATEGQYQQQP

| Structure (SMILES) | inhibition |
| --- | --- |
| CCCNc1cccc(-n2ncc3c(N/N=C/c4ccncc4)ncnc32)c1 | 18% |
| Cc1nnc(-c2cccc(-c3ccc(C(=O)NCC4CC4)cc3)c2)o1 | 7.2% |
| Cc1ccc(-c2cc3c(NC(=O)C4CC4)ncnc3o2)cc1 | 5.46% |
| Cc1cc(O)cc(C)c1/C=C/c1cncc(C(=O)OC(C)(C)C)c1 | 13.7% |
| COc1ccc(Nc2ncc(-c3ccccc3)o2)cc1OC | 7.52% |
| COC(=O)Nc1nc2ccc(Oc3ccc(NC(=O)Nc4cc(C(F)(F)F)ccc4F)cc3)cc2s1 | 28.7% |
| O=C1Nc2ccccc2/C1=C1\CCc2cc(O)ccc21 | 6.08% |
| O=C(Nc1n[nH]c2nnc(-c3cccnc3)cc12)C1CC1 | 0.94% |
| c1cnn2ncc(-c3ccnc(NCCCN4CCOCC4)n3)c2c1 | 5.49% |
| Cc1c2ccc(N(C)c3ccnc(Nc4cccc(S(N)(=O)=O)c4)n3)cc2nn1C | 41.3% |
| CNC(=O)c1sc(-n2cnc3cc(OC)c(OC)cc32)cc1OCc1ccccc1C(F)(F)F | 3.05% |
| CC1=C(C(=O)Nc2ccc3[nH]nc(C)c3c2)C(c2ccc(C(F)(F)F)cc2)CC(=O)N1 (configuration not stated) | 4.49% |
| Nc1nonc1-c1nc2cnccc2n1C1CC1 | 3.73% and 1.56% |
| COC(=O)Nc1nc2cc(Oc3ccc(NC(=O)Nc4ccccc4)cc3)ccc2[nH]1 | 3.96% |
| Nc1nccc(-c2c(-c3ccc(F)cc3)ncn2C2CCNCC2)n1 | -0.63% and 1.67% |
| COc1cccc(-n2ncc3c(N/N=C/c4ccc(C(=O)NCCN(C)C)cc4)ncnc32)c1 | 56.9% |

| Structure (SMILES) | inhibition |
| --- | --- |
| COc1c(C(N)=O)cc(-c2ccc(Cl)cc2)cc1-c1ccc(S(N)(=O)=O)cc1 | 5.65% |
| Fc1ccc(Nc2nccc(-c3c(-c4ccc(C(F)(F)F)cc4)nn4ncccc34)n2)cc1F | 2.77% |
| CCN1CCC(C(=O)Nc2n[nH]c3nnc(-c4cccc(F)c4F)cc23)CC1 | 0.08% |
| c1ccc(-c2n[nH]cc2-c2ccnc(-c3ccc(OCCn4ccnc4)cc3)c2)nc1 | 2.2% |
| CS(=O)(=O)CCNCc1ccoc1-c1ccc2ncnc(Nc3ccc(OCc4ccccc4)cc3)c2c1 | 2.38% |
| CCn1c(-c2nonc2N)nc2cncc(C(=O)NCCNC)c21 | 5.55% |
| CS(=O)(=O)CCNCc1ccc(-c2ccc3ncnc(Nc4ccc(OCc5ccccc5)cc4)c3c2)o1 | 4.79% |
| COc1cccc(Nc2nccc(-c3cnn4ncccc34)n2)c1 | 5.3% |
| CC1(C)CC(n2cnc(-c3ccc(F)cc3)c2-c2ccnc(N)n2)CC(C)(C)N1 | 0.33% |
| NC(=O)c1ccc2c(-c3ccnc(NCCCO)n3)c(-c3ccc(F)cc3)nn2c1 | 6.82% |
| CN1CCC(C(=O)Nc2n[nH]c3nc(-c4ccc(O)cc4)c(Br)cc23)CC1 | 4.2% and 2.89% |
| CS(=O)(=O)Nc1ccc(-c2cc(-c3ccccc3)cc(C(N)=O)c2N)cc1 | 0.46% |
| CNC(=O)c1ncccc1Nc1nc(Nc2cc3c(cc2OC)CCCN3C(=O)CN(C)C)nc2[nH]ccc12 | 3.52% |
| O=C(O[C@H]1CN[C@H](C#Cc2cc3ncnc(Nc4ccc5c(ccn5Cc5cc(F)ccc5F)c4)c3s2)C1)N1CCOCC1 | 4.33% |
| COc1cc(N2CCN(C(C)C)CC2)ccc1Nc1nc(Nc2cccc3ncccc23)c2cc[nH]c2n1 | 0.41% |
